Values joined by “and” are separate entries in the source; they are usually repeats but may differ in a detail not shown here. Equal entries are not always repeated. Out of some 5,500 compounds screened, about 2,000 (36%) were called active. Another 18% or so got no clear call; they are omitted. Cut-off read from the data, not from the text of the source: active = normalized growth mostly below about 0.91 (no sharp cut-off); inconclusive = no clear call, values can overlap the other calls; inactive = mostly above about 0.92. Some of the results follow.
Experiment: chemical genetic growth profiling, strain panel (AID 1159580);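 note: tested at 20 µM; growth read once vehicle control cultures reached saturation at 30 °C; 1 = growth at the plate median or of vehicle wells; lower values mean less growth of the strain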
Conditions: S. cerevisiae deletion strains, growth OD

Measured: normalized growth

CC1=C(CC(=O)O)c2cc(F)ccc2/C1=C\c1ccc(S(C)=O)cc1 (stereo unspecified)
inactive: locus YAL013W, strain DEP1, hits give low values 1 | locus YAL021C, strain ccr4, hits give low values 1.02 | locus YAL026C, strain drs2, hits give low values 1.02 | locus YAL030W, strain snc1, hits give low values 1.01 | locus YAL040C, strain CLN3, hits give low values 0.99 | locus YBL061C, strain skt5, hits give low values 1.02 | locus YBR009C, strain hhf1, hits give low values 1.01 | locus YBR021W, strain FUR4, hits give low values 1.03 | locus YBR023C, strain chs3, hits give low values 1.02 | locus YBR171W, strain sec66, hits give low values 1.02 | locus YBR229C, strain ROT2, hits give low values 1 | locus YBR231C, strain swc5, hits give low values 1.03 | locus YBR279W, strain paf1, hits give low values 1.01 | locus YCL011C, strain gbp2, hits give low values 1.03 | locus YCL016C, strain dcc1, hits give low values 1.01 | locus YCL029C, strain bik1, hits give low values 1.02 | locus YCL061C, strain MRC1 (second series), hits give low values 1.01 | locus YCL061C, strain MRC1, hits give low values 1.02 | locus YCL069W, strain vba3, hits give low values 1.02 | locus YCR088W, strain abp1, hits give low values 1.02 | locus YDL005C, strain med2, hits give low values 1.02 | locus YDL035C, strain GPR1, hits give low values 1.01 | locus YDL040C, strain nat1, hits give low values 1.01 | locus YDL074C, strain BRE1, hits give low values 0.981 | locus YDL101C, strain DUN1, hits give low values 1.01 | locus YDL134C, strain PPH21, hits give low values 0.999 | locus YDL185W, strain tfp1, hits give low values 1 | locus YDL192W, strain arf1, hits give low values 1.02 | locus YDR001C, strain nth1, hits give low values 1.02 | locus YDR069C, strain doa4, hits give low values 1.01 | locus YDR101C, strain arx1, hits give low values 1.06 | locus YDR137W, strain rgp1, hits give low values 1.02 | locus YDR150W, strain NUM1, hits give low values 0.996 | locus YDR159W, strain sac3, hits give low values 1.02 | locus YDR162C, strain NBP2, hits give low values 1.01 | locus YDR195W, strain ref2 1.04 | locus YDR297W, strain sur2, hits give low values 1.02 | locus YDR318W, strain mcm21, hits give low values 1.02 | locus YDR334W, strain swr1, hits give low values 1.02 | locus YDR335W, strain msn5, hits give low values 1.01 | locus YDR363W, strain ESC2, hits give low values 0.995 | locus YDR388W, hits give low values 1.03 | locus YDR392W, strain spt3, hits give low values 0.996 | locus YDR502C, strain sam2, hits give low values 1.02 | locus YEL003W, strain gim4, hits give low values 1.02 | locus YEL037C, strain rad23, hits give low values 1.02 | locus YEL061C, strain CIN8 (second series), hits give low values 1.03 | locus YEL061C, strain CIN8, hits give low values 1.01 | locus YER002W, strain NOP16, hits give low values 0.993 | locus YER015W, strain faa2, hits give low values 1.01 | locus YER016W, strain bim1, hits give low values 1 | locus YER110C, hits give low values 1.03 | locus YER111C, strain swi4, hits give low values 1.03 | locus YER155C, strain BEM2 (second series), hits give low values 1.03 | locus YER155C, strain BEM2, hits give low values 1.01 | locus YER167W, strain BCK2, hits give low values 1.01 | locus YFR010W, strain ubp6, hits give low values 1.02 | locus YGL078C, strain dbp3, hits give low values 1.02 | locus YGL086W, strain mad1, hits give low values 1.01 | locus YGL167C, strain pmr1, hits give low values 1.03 | locus YGL173C, strain kem1, hits give low values 1.02 | locus YGL227W, strain vid30, hits give low values 1.03 | locus YGL240W, strain doc1, hits give low values 1.01 | locus YGL248W, strain PDE1, hits give low values 0.999 | locus YGL253W, strain hxk2, hits give low values 1.02 | locus YGR078C, strain PAC10, hits give low values 1.01 and 0.998 | locus YGR135W, strain pre9, hits give low values 1 | locus YGR229C, strain SMI1, hits give low values 0.977 | locus YGR252W, strain gcn5, hits give low values 0.982 | locus YHR013C, strain ard1, hits give low values 1.03 | locus YHR027C, strain rpn1, hits give low values 1.02 | locus YHR030C, strain SLT2, hits give low values 1.01 and 0.982 | locus YHR079C, strain IRE1 (second series), hits give low values 1.03 | locus YHR079C, strain IRE1, hits give low values 0.988 | locus YHR094C, strain hxt1, hits give low values 1.02 | locus YHR129C, strain ARP1, hits give low values 0.996 | locus YHR142W, strain chs7, hits give low values 1.02 | locus YHR200W, strain rpn10, hits give low values 1.03 | locus YIL066C, strain RNR3, hits give low values 1 | locus YIL073C, strain SPO22, hits give low values 1.04 | locus YIL125W, strain kgd1, hits give low values 1.02 | locus YIR030C, strain dcg1, hits give low values 1.02 | locus YJL092W, strain hpr5, hits give low values 1.02 | locus YJL095W, strain BCK1 (second series), hits give low values 1.02 | locus YJL095W, strain BCK1, hits give low values 0.992 and 0.97 | locus YJL115W, strain asf1, hits give low values 1.03 | locus YJL129C, strain trk1, hits give low values 1.03 | locus YJL134W, strain LCB3, hits give low values 1.01 | locus YJL154C, strain vps35, hits give low values 1.02 | locus YJL164C, strain tpk1, hits give low values 1.01 | locus YJL166W, strain qcr8, hits give low values 1.01 | locus YJL168C, strain set2, hits give low values 1.02 | locus YJL187C, strain SWE1 (second series), hits give low values 1.01 | locus YJL187C, strain SWE1, hits give low values 1.02 | locus YJR043C, strain POL32, hits give low values 1 | locus YJR066W, strain TOR1, hits give low values 0.924
